Tm shift relative to glycine control data for 94 compounds are collected here from PubChem BioAssay AID1259313 (Sanford-Burnham Center for Chemical Genomics, 2017).

The whole screen tested about 340,000 compounds, of which about 8,500 (2.5%) were called active.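 The calls were made as follows: active = melting temperature shift of at least 10% of the positive control shift, at one fixed dose; inactive = the rest.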 The sample as a whole holds a higher share of actives than the screen did.

This experiment relates to Glutamate receptor ionotropic, NMDA 3A (GRIN3A) ligand-binding domain. Description: NR3A LBD thermal stabilization by compounds – biophysical, differential scanning fluorimetry, uHTS, primary screen (AID 1259313). Particulars: at 25 µM, active compounds read high, 0% = protein alone, 100% = glycine-bound protein. On the technique in general: DSF heats the sample and reads unfolding from a dye or from intrinsic fluorescence.
On to `CC1=C(C(=O)OC(C)(C)C)C(c2ccc(Br)cc2)NC(=O)N1CCCC(=O)O` (centres undefined), for which the Tm shift relative to glycine control was 0.08% (inactive).
For the compound `CC1CCCN(C(=O)Cn2c(=O)oc3cc(S(=O)(=O)N4CCCCC4C)ccc32)C1` (centres undefined), the Tm shift relative to glycine control is -0.87% (inactive).
As for `CC1=C(C)CC(C(=O)NC(C)CCc2ccccc2)C(C(=O)O)C1` (centres undefined), the Tm shift relative to glycine control is -2.66% (inactive).
For `O=C(Nc1ccc(-c2csc(Nc3cccc(C(F)(F)F)c3)n2)cc1)c1cccc(C(F)(F)F)c1` the value was 25.4% (active); for `O=C(NCc1ccccn1)Nc1ccc(Cl)cc1`, -1.47% (inactive); for `COc1ccccc1C(=O)NC(CCSC)C(=O)N1CCN(C/C=C/c2ccccc2)CC1` (centres undefined), 2.33% (inactive).
As to `CCCCCN(C(=O)CCC(=O)OCC(=O)NC1CCC(C)CC1)c1c(N)n(CCCC)c(=O)[nH]c1=O` (centres undefined), the Tm shift relative to glycine control was -0.6% (inactive).
For `CCn1c(Cc2cccs2)nnc1SCC(=O)c1ccc(C)cc1` the value was 11.2% (active); for `CC(=O)N(Cc1cccs1)C1CCOC(C)(C)C1` (centres undefined), -1.65% (inactive).
For `COc1ccc(CN2CCN(Cc3ccc(OC)c(OC)c3OC)CC2)cc1` the value was -0.74% (inactive); for `O=C(Nc1ccc(O)cc1)c1ccc(NC(=O)c2ccco2)cc1`, 25% (active).
For `COc1ccc(CCNC(=O)COC(=O)Cc2ccccc2F)cc1` the value was 1.52% (inactive); for `Cc1ccc(NC(=O)Cn2c(=O)n(CCC(=O)NC3CCN(Cc4ccccc4)CC3)c(=O)c3ccccc32)cc1`, 0.79% (inactive).
As for `COc1ccc(-c2csc3ncnc(N4CCN(S(=O)(=O)c5ccccc5C#N)CC4)c23)cc1`, the Tm shift relative to glycine control was -2.57% (inactive).
For `CCOc1[nH]n(-c2ccc(Cl)cc2)c(=O)c1C=Nc1ccc(O)cc1` the value was 5.05% (inactive).
For `Cc1nn(C)cc1N1C(=O)c2cccc3c(N)ccc(c23)C1=O` the value was -0.63% (inactive).
For `CC(c1ccccn1)N(CCN(C)C)C(=S)Nc1ccccc1F` (centres undefined) the value was 0% (inactive).
As to `CCOC(=O)C(C)Sc1nc2ccccc2c(=O)n1CC1CCCCC1` (centres undefined), the Tm shift relative to glycine control was 15.7% (active).
For `O=C1NN(c2ccccc2)C(=O)/C1=C/c1ccc(-c2cccc(C(=O)O)c2)o1` the value was -14.4% (inactive).
For `Cc1cccc(-n2c(C)cc(/C=N\NC(=O)c3cccs3)c2C)c1` the value was 11.5% (active); for `CCCCN(C(=O)c1nn(C)c(=O)c2ccccc12)c1c(N)n(CCC)c(=O)[nH]c1=O`, 0.36% (inactive); for `Cc1ccc(C(=O)NNC(=O)c2cccs2)cc1`, 0.08% (inactive).
For `Cc1nc(N)nc(SCc2ccc([N+](=O)[O-])cc2)c1N` the value was 1.88% (inactive).
For `FC(F)(F)Oc1ccc(NC(=S)NCc2ccccc2)cc1`, the Tm shift relative to glycine control is 0.09% (inactive).
For `CCCN(CCC)C(=S)Nc1cc(C(=O)OC)ccc1C(=O)OC` the value was -5.25% (inactive); for `CC(=O)NC(=S)Nc1ccc(NC(=O)c2cccnc2)cc1`, 2.02% (inactive).
For `O=C(NCc1cccs1)c1cc(-c2ccccn2)nc2ccc(Br)cc12` the value was -0.39% (inactive); for `COc1cc2[nH]c(=S)n(Cc3ccc(F)cc3)c(=O)c2cc1OC`, 16.4% (active).
Consider `Cc1ccc(C(=O)c2ccc(N3CCN(C)CC3)c([N+](=O)[O-])c2)cc1`, for which the Tm shift relative to glycine control was -4.39% (inactive).
For `Cc1ccc(-c2cc(C(=O)N/N=C/C=C/c3ccccc3)n[nH]2)o1` the value was 19.9% (active).
For `O=C(NCc1cccnc1)c1cccc(-c2cc3ccccc3oc2=O)c1` the value was -2.7% (inactive).
For `CN1CCN(C(=O)c2ccc(NS(=O)(=O)c3ccccc3)cc2)CC1` the value was -0.09% (inactive).
On to `COCc1nc2ccccc2n1Cc1ccccc1Br`, for which the Tm shift relative to glycine control was -1.6% (inactive).
`CCN(CC)CCCC(C)n1c2nc(=O)[nH]c(=O)c-2nc2cc(Cl)ccc21` (centres undefined): the Tm shift relative to glycine control is -386% (inactive).
For `Cc1ccc2nc(Nc3ccccc3)cc(C)c2c1` the value was 30.3% (active); for `C/C(=N\NC(=O)c1ccc(NS(=O)(=O)c2cccs2)cc1)c1ccc2ccccc2c1`, 5.52% (inactive).
For `Cc1cc(Cl)c2oc(C(=O)NC(C)c3ccncn3)c(C)c2c1` (centres undefined) the value was -2.04% (inactive).
Turning to `O=C(COc1ccccc1F)NNC(=O)c1cc(Br)ccc1Cl`, the Tm shift relative to glycine control is 0.51% (inactive).
In the case of `O=S(=O)(Nc1ccccc1Cl)c1cccc2nsnc12`, the Tm shift relative to glycine control was -0.29% (inactive).
As to `CSc1ccc(/C=N\NC(=O)CC(=O)NC(C)C)cc1`, the Tm shift relative to glycine control is -7.31% (inactive).
For `CCCC(=O)Nc1ccc(C(=O)N/N=C/c2ccc[nH]2)cc1` the value was 0.18% (inactive); for `COc1ccc(/C=C(\C#N)c2c[nH]c3ccccc23)cc1`, 35.2% (active); for `CCOC(=O)CN1C(=O)C(=O)c2cc(C)ccc21`, 0.43% (inactive).
`S=C(Nc1cccc(Cl)c1)Nc1ccc2cn[nH]c2c1`: the Tm shift relative to glycine control is 13% (active).
Take `CC(C)Cn1c(N)c(C(=O)NCc2cccs2)c2nc3ccccc3nc21`: the Tm shift relative to glycine control was 19.1% (active).
On to `CCN=C1SC(CC(=O)Nc2ccc(C)cc2)C(=O)N1CC` (centres undefined), for which the Tm shift relative to glycine control was 0.44% (inactive).
For `O=C(N/N=C/c1c[nH]c2ccccc12)c1ccccc1O` the value was 37% (active); for `COc1ccc(C)cc1-n1nnnc1SCc1nc2ccccc2c(=O)[nH]1`, 0.31% (inactive).
Consider `Cc1cc(C)c(NC(=O)CSc2nc3ccncc3[nH]2)c(C)c1`, for which the Tm shift relative to glycine control is -0.53% (inactive).
`Cc1cc(NS(=O)(=O)c2ccc(NC(=S)NC(=O)c3ccc(F)cc3Cl)cc2)no1`: the Tm shift relative to glycine control is 0.87% (inactive).
For `CN(C)/C=C(/C(=O)c1ccc(Cl)c(Cl)c1)c1nnnn1-c1ccccc1` the value was -0.1% (inactive).
For `O=C(c1ccc[nH]c1=S)N1CCN(S(=O)(=O)c2ccc(Br)cc2Cl)CC1` the value was -0.43% (inactive).
For `O=C(c1ccc(-n2cnnn2)cc1)N1CCN(C(c2ccccc2)c2ccccc2)CC1` the value was -0.38% (inactive); for `COc1cccc(CNC(=O)c2nnn(CC(=O)Nc3cc(Cl)ccc3C)c2N)c1`, 2.58% (inactive).
As for `CCOc1ccc(CCNC(=O)COC(=O)C2CCN(c3ccc(C(F)(F)F)cn3)CC2)cc1OCC`, the Tm shift relative to glycine control was -4.5% (inactive).
Take `COc1c(C)c2c(c(O)c1C/C=C(\C)CCC(=O)O)C(=O)OC2`: the Tm shift relative to glycine control is 0.8% (inactive).
For `Nc1ccccc1/C=N\N=C/c1ccccc1N` the value was 10.2% (active).
For `COc1ccc(S(=O)(=O)NNC(=O)Nc2ccc(C)cc2)c(OC)c1` the value was -2.73% (inactive); for `Cc1ccc2cccc(OCCCOc3ccccc3CO)c2n1`, -1.42% (inactive); for `Cc1cccc(N=C2NC(=O)CS2)c1C`, 5.95% (inactive).
For `Cc1ccc(N2C(=O)S/C(=C/c3cn(C)c4ccccc34)C2=O)cc1` the value was 1.52% (inactive).
`CCOc1cccc2cc(C(=O)OCC(=O)Nc3c(C)cccc3CC)c(=O)oc12`: the Tm shift relative to glycine control was -0.27% (inactive).
Regarding `CCCOC(=O)c1ccc(N2C(=O)c3ccccc3C2=O)cc1`, the Tm shift relative to glycine control is -1.6% (inactive).
For `COC(=O)c1ccc(NCc2cc(O)ccc2O)cc1` the value was 5.08% (inactive); for `O=C1C=C(NCCNc2c(F)c(F)c(CO)c(F)c2F)CCC1`, -8.05% (inactive).
For `CCc1ccccc1NC(=O)CN(c1ccc(OC)cc1OC)S(=O)(=O)c1ccccc1[N+](=O)[O-]` the value was -2.68% (inactive).
For `CCOc1ccc(NC(=O)c2ccc(CSc3nnnn3C)cc2)cc1` the value was 26.8% (active); for `COC(=O)c1c(NC(=O)CN(c2ccc(C)c(C)c2)S(C)(=O)=O)sc2c1CCCC2`, -7.55% (inactive); for `C/C=C/C(=O)OCc1csc(CC(=O)Nc2ccccc2C)n1`, -1.3% (inactive).
Turning to `COc1ccc(C2c3[nH]c4ccccc4c3C[C@H]3C(=O)N(CC(C)C)CC(=O)N23)c(OC)c1` (some centres undefined), the Tm shift relative to glycine control is -1.75% (inactive).
Turning to `Cc1cccc(OCc2nnc(SCc3nc4cc(C(F)(F)F)ccc4c(=O)[nH]3)o2)c1`, the Tm shift relative to glycine control is 15.6% (active).
For `O=C(c1ccco1)N1CCN=C1SCc1cccc(Cl)c1` the value was 0.08% (inactive); for `Cc1ccc2occ(/C=N/NC(=O)c3ccccc3C)c(=O)c2c1`, -0.75% (inactive); for `Cc1ccc(N(CC(=O)Nc2cc(C)cc(C)c2)S(=O)(=O)c2cccc3nonc23)cc1`, -1.49% (inactive).
For `O=c1c(-c2ccc3c(c2)OCCO3)c(C(F)(F)F)oc2cc(O)cc(O)c12` the value was 6.01% (inactive); for `CC1CCN(c2ccc(-c3ccc(NC(=O)c4ccco4)cc3)nn2)CC1`, 5.6% (inactive); for `CCOC(=O)/C(C#N)=C\c1c(C)cc(C)c(COC(C)=O)c1C`, -1.41% (inactive).
Take `N#Cc1ccccc1S(=O)(=O)N1CCN(Cc2c(O)ccc3ccccc23)CC1`: the Tm shift relative to glycine control is -5.71% (inactive).
For `O=C(CSc1nc(Nc2ccccc2)nc(N2CCOCC2)n1)Nc1cc(Cl)ccc1O` the value was 32.6% (active).
For `NC(=S)c1ccc(C(N)=S)o1` the value was 9.83% (inactive); for `COc1ccc(S(=O)(=O)N2CCOCC2)cc1NC(=O)CSc1nnc(NC2CC2)s1`, 1.84% (inactive).
For `COc1ccc(N2CCN(CCNC(=O)Nc3cc(Cl)ccc3Cl)CC2)cc1` the value was -1.01% (inactive); for `Cc1ccc(NC(=O)NC(=O)CSc2nnc(-c3ccc(OC(F)F)cc3)n2N)c(C)c1`, 47.6% (active).
Turning to `CC(=O)C1=C(C)NC(C)=C(C(C)=O)C1c1cn(-c2ccccc2)nc1-c1cccs1`, the Tm shift relative to glycine control is -4.58% (inactive).
On to `CCOc1cc(/C=N/Nc2cc(C)nc3ccc(C)cc23)ccc1O`, for which the Tm shift relative to glycine control was -6.31% (inactive).
Regarding `CC1CN(/C=C/C(=O)C(F)(F)F)CC(C)O1` (centres undefined), the Tm shift relative to glycine control is 0.33% (inactive).
For `CCOC(=O)c1nnn(CC(=O)Nc2cccc(F)c2)c1C(=O)OCC` the value was -0.09% (inactive); for `COC(=O)C(C)Oc1ccc2c(-c3cccc([N+](=O)[O-])c3)cc(=O)oc2c1` (centres undefined), 0.72% (inactive); for `COc1ccc(C(=O)Nc2ccc(S(=O)(=O)NC(C)C)cc2)cc1`, 14% (active).
For the compound `COc1cc(OC)c(C(=O)Nc2ccccc2-c2ccccc2)cc1OC`, the Tm shift relative to glycine control is 11.5% (active).
For `CCOC(=O)N1CCN(Cc2nnc(-c3ccccc3Cl)o2)CC1` the value was 0.35% (inactive).
For `CN(CC(=O)Nc1c(Cl)cccc1Cl)C(=O)CNC(=O)C1CCCCC1` the value was 0.17% (inactive); for `Cc1cc2c(=O)n(C)c(SCC(=O)c3cc4ccccc4o3)nc2s1`, -0.65% (inactive); for `Cc1cc(/C=C2/NC(=O)NC2=O)c(C)n1-c1cccnc1`, -4.95% (inactive).
